Results reported in PubChem BioAssay (NCATS).
Results filed as inconclusive are left out. Where a call stands in place of a potency, no number is given. Activity calls are given as the source filed them. Calls come from the whole dose curve; as a rule, active = well fitted inhibition curve with a large enough effect; inconclusive = small, poorly fitted or top-dose-only effect; inactive = flat fitted curve, though single readings scatter. Peptide text beside a SMILES is read from it.

Columns and labels:
Assay in all cases: qHTS profiling for inhibitors of Plasmodium falciparum proliferation (AID 504749); note: nearly all actives have a fitted effect of over 60% in size
Conditions in all cases: P. falciparum in erythrocytes, SYBR Green DNA, 72 h; series mostly up to 28.7 µM
P94_40 = test system: P94_40
Summary of the method: (§1)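 Each compound contacts P. falciparum-infected red blood cells for 72 h at 37 C; lysis buffer (Tris, EDTA, saponin, Triton X, SYBR Green I) is added and fluorescence measured next morning; values normalized to controls.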

PAD = test system: PAD
Summary of the method: as §1

PC15 = test system: PC15
Summary of the method: as §1

PC26 = test system: PC26
Summary of the method: as §1

PC49 = test system: PC49
Summary of the method: as §1

SC27B = test system: SC27B
Summary of the method: as §1

TAB109 = test system: TAB109
Summary of the method: as §1

TAB113 = test system: TAB113
Summary of the method: as §1

TAB165 = test system: TAB165
Summary of the method: as §1

W2 = test system: W2
Summary of the method: as §1
Potency is the fitted concentration of half-maximal effect.

SMILES	Potency (P94_40)	Potency (PAD)	Potency (PC15)	Potency (PC26)	Potency (PC49)	Potency (SC27B)	Potency (TAB109)	Potency (TAB113)	Potency (TAB165)	Potency (W2)
CCCCCCCC(=O)O	inactive	inactive	inactive	inactive	inactive	inactive	inactive	inactive	inactive	inactive
CC(=O)N[C@@H](CC(=O)O)C(=O)N[C@@H](CCC(=O)O)C(=O)O (Ac-Asp-Glu-OH)	inactive	inactive	inactive	inactive	inactive	inactive	inactive	inactive	inactive	inactive
CC(NNC(=O)c1ccccc1)c1ccccc1 (centres undefined)	inactive	inactive	inactive	inactive	inactive	inactive	inactive	inactive	inactive	inactive
O=C(COc1ccc(Cl)cc1)OCCNC12CC3CC(CC(C3)C1)C2	inactive	inactive	inactive	inactive	inactive	inactive	inactive	inactive	inactive	–
Oc1cc(O)c2c(c1)OC(c1ccc(O)c(O)c1)C(O)C2 (centres undefined)	inactive	inactive	inactive	inactive	inactive	inactive	inactive	inactive	inactive	inactive
CC1=CCC(C(C)(C)O)CC1 (centres undefined)	inactive	inactive	inactive	inactive	inactive	inactive	inactive	inactive	inactive	inactive
CCC(=O)NCCC1CCc2ccc3c(c21)CCO3 (centres undefined)	inactive	inactive	inactive	inactive	inactive	inactive	inactive	inactive	inactive	inactive
O=C(O)CN(CCN(CC(=O)O)CC(=O)O)CC(=O)O	inactive	inactive	inactive	inactive	inactive	inactive	inactive	inactive	inactive	inactive
CC(C)N=c1cc2n(-c3ccc(Cl)cc3)c3ccccc3nc-2cc1Nc1ccc(Cl)cc1	–	inactive	–	inactive	inactive	inactive	inactive	inactive	inactive	–
O=C(Nc1ccc(Br)cc1)c1cc(Br)c(Br)s1	–	–	inactive	–	inactive	–	–	–	–	–
C#C[C@]1(O)CC[C@H]2[C@@H]3CCC4=CCCC[C@@H]4[C@H]3C(=C)C[C@@]21CC	–	–	inactive	inactive	–	–	–	–	–	–
NC1C2CN(c3nc4c(cc3F)c(=O)c(C(=O)O)cn4-c3ccc(F)cc3F)CC12 (centres undefined)	–	–	–	inactive	–	–	–	–	–	6.75 µM (active)
CC[C@@]1(O)C(=O)OCc2c1cc1n(c2=O)Cc2cc3c([N+](=O)[O-])cccc3nc2-1	5.01 µM (active)	–	–	–	–	5.62 µM (active)	3.98 µM (active)	5.62 µM (active)	3.98 µM (active)	4.78 µM (active)
CCCCC(=O)O[C@]1(C(=O)CO)[C@H](C)C[C@H]2[C@@H]3CCC4=CC(=O)C=C[C@]4(C)[C@@]3(F)[C@@H](O)C[C@@]21C	inactive	–	–	–	inactive	inactive	–	inactive	–	13.5 µM (active)
CCCCCCCC/C=C\CCCCCCCC(=O)O	inactive	inactive	–	inactive	inactive	inactive	–	inactive	inactive	inactive
O=C1CSC2(CCN(CCCN3c4ccccc4Sc4ccc(Cl)cc43)CC2)N1	–	–	–	–	–	–	–	–	–	4.78 µM (active)
O=C(O)c1cc(=O)c2c3nc4ccccc4oc-3cc(=O)c2[nH]1	inactive	–	–	–	inactive	–	–	inactive	–	–
COC(=O)C1=C(C#N)NC(C)=C(C(=O)OC(C)C)C1c1cccc([N+](=O)[O-])c1 (centres undefined)	–	10 µM (active)	10 µM (active)	13.5 µM (active)	12.6 µM (active)	8.91 µM (active)	8.91 µM (active)	–	10 µM (active)	–
CCOc1ccc(N=Nc2ccc(N)cc2N)cc1	–	–	inactive	inactive	inactive	–	inactive	–	–	inactive

SMILES	Potency (P94_40)	Potency (PAD)	Potency (PC15)	Potency (PC26)	Potency (PC49)	Potency (SC27B)	Potency (TAB109)	Potency (TAB113)	Potency (TAB165)	Potency (W2)
COC(=O)[C@H]1[C@H]2CC3c4[nH]c5ccccc5c4CCN3C[C@@H]2CC[C@@H]1O (some centres undefined)	–	inactive	inactive	–	inactive	inactive	inactive	inactive	inactive	–
CCCCC(CC)COC(=O)CC(C(=O)OCC(CC)CCCC)S(=O)(=O)O (centres undefined)	–	–	–	inactive	–	–	–	–	–	–
Cc1c(C)c2c(c(C)c1O)CC[C@@](C)(CCC[C@@H](C)CCC[C@@H](C)CCCC(C)C)O2	–	inactive	inactive	inactive	inactive	inactive	–	inactive	inactive	inactive
CC(C)=O	–	inactive	inactive	inactive	inactive	inactive	inactive	inactive	inactive	inactive
COc1cc(-c2ccc(-[n+]3nc(-c4ccccc4)nn3-c3ccc([N+](=O)[O-])cc3)c(OC)c2)ccc1-[n+]1nc(-c2ccccc2)nn1-c1ccc([N+](=O)[O-])cc1	10 µM (active)	–	–	15.1 µM (active)	–	–	–	–	–	12 µM (active)
O=CCCCC=O	inactive	inactive	inactive	–	inactive	inactive	inactive	inactive	–	13.5 µM (active)
CCCCCCOc1ccc(C(=N)N(CCCC)CCCC)c2ccccc12	12.6 µM (active)	–	10 µM (active)	–	–	–	7.94 µM (active)	10 µM (active)	12.6 µM (active)	3.38 µM (active)
CN(C)CCCN1c2ccccc2C(C)(C)c2ccccc21	–	inactive	–	–	inactive	–	–	–	–	4.26 µM (active)
CC(=O)Oc1cc(C)c(OC(C)=O)c2ccccc12	–	–	4.47 µM (active)	7.57 µM (active)	–	–	–	–	12.6 µM (active)	5.36 µM (active)
O=S(=O)(O)c1cc(O)c2c(N=Nc3ccc(Nc4ccccc4)c4c(S(=O)(=O)O)cccc34)cc(S(=O)(=O)O)cc2c1	–	inactive	–	–	–	inactive	–	–	–	–
CCOC(=O)C1=C(C)NC(C)=C(C(=O)OCC)C1c1ccccc1C=CC(=O)OC(C)(C)C	–	–	10 µM (active)	10.7 µM (active)	–	11.2 µM (active)	–	–	11.2 µM (active)	6.75 µM (active)
CC(Cc1ccc(O)c(O)c1)C(C)Cc1ccc(O)c(O)c1 (centres undefined)	–	–	–	–	inactive	inactive	–	inactive	–	15.1 µM (active)
CN1C(=O)CN2CCc3ccccc3C2c2cc(Cl)ccc21 (centres undefined)	inactive	–	inactive	–	inactive	–	–	–	–	–
CCN(CC)CCOc1ccc(-c2nc3cc(Cl)ccc3s2)cc1	–	–	–	inactive	inactive	inactive	–	–	–	–
CCOC(=O)C1=CC2(CC)CCCN3CCc4c(n1c1ccccc41)C32 (centres undefined)	12.6 µM (active)	11.2 µM (active)	11.2 µM (active)	–	–	10 µM (active)	7.94 µM (active)	11.2 µM (active)	7.94 µM (active)	–
C=C1C(=CC=C2CCC[C@@]3(C)[C@@H]2CC[C@H]3[C@H](C)CCCC(C)C)C[C@@H](O)C[C@@H]1O	–	–	–	inactive	–	–	–	–	–	9.53 µM (active)
O=C(Nc1cccc(C(F)(F)F)c1)c1cc(Br)cc(Br)c1O	–	–	–	–	–	8.91 µM (active)	–	12.6 µM (active)	14.1 µM (active)	6.75 µM (active)
CC1=C(/C=C/C(C)=C/C=C/C(C)=C/CO)C(C)(C)CCC1	–	–	–	–	–	–	–	11.2 µM (active)	–	7.57 µM (active)
Clc1cc(Cl)c(OCC#CI)cc1Cl	11.2 µM (active)	11.2 µM (active)	–	–	–	–	11.2 µM (active)	5.01 µM (active)	11.2 µM (active)	10.7 µM (active)
